{"source": "PubChem BioAssay (EPA / NIEHS)", "note": "Results filed as inconclusive are left out. The source holds several records for some structures; these can differ, active in one and inactive in another. Active and inactive are the calls of the source. How the source made its calls: active means hit-call score of the fitted dose curve at least 0.9, where 1 is the maximum; inconclusive means response in the unintended direction; inactive means score below 0.9."}
{"biological_target": "Cellular tumor antigen p53 (Homo sapiens) (UniProt P04637)", "sequence (P04637 whole entry, looked up, the tested form may be a part)": "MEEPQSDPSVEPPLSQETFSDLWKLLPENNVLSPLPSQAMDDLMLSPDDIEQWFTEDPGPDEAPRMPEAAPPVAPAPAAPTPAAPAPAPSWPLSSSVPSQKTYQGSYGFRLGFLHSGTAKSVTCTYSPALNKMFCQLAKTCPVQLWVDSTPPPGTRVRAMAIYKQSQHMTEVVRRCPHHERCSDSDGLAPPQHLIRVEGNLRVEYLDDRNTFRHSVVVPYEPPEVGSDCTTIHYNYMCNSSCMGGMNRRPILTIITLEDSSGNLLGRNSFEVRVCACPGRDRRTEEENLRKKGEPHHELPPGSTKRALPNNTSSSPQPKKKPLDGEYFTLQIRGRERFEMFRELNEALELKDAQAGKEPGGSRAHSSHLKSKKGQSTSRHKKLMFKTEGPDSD", "experiment": "TOX21_p53_BLA_p3_ratio: Tox21 HCT-116 p53 Agonism Beta-lactamase Assay, Ratio, Phase 3 (AID 2283596)", "from_the_text": "TOX21_p53_BLA_p3 is a cell-based, single-readout assay that uses HCT116, a human intestinal cell line, […] in a 1536-well plate.TOX21_p53_BLA_p3_ratio is an assay readout measuring reporter gene via receptor activity and designed using inducible reporter (beta lactamase induction) detected with GAL4 b-lactamase reporter gene. The signal is derived from the ratio of cleaved (ch2) to uncleaved (ch1) reporter gene substrate used as the measure of target activity.Data from the assay component TOX21_p53_BLA_p3_ratio was analyzed into 1 assay endpoint. This assay endpoint, TOX21_p53_BLA_p3_ratio, was analyzed in the positive analysis fitting direction relative to DMSO as the negative control and baseline of activity. Using a type of inducible reporter, gain-of-signal activity can be used to understand changes in the reporter gene as they relate to the gene TP53. Furthermore, this assay endpoint can be referred to as a primary readout, because this assay has produced multiple assay endpoints where this ratio serves a reporter gene function to understand target activity. To generalize the intended target to other relatable targets, this assay endpoint is annotated to the DNA binding intended target family, where the subfamily is tumor suppressor.\nThawing Method: Place 14 mL of pre-warmed thaw medium into a 15 mL of conical tub. Remove the vial of cells to be thawed from liquid nitrogen and thaw rapidly by placing at 37C in a water bath with gentle agitation for 1-2 minutes. Decontaminate the vial by wiping with 70% ethanol before opening in a biological safety cabinet. Transfer the vial contents drop-wise into 14 mL of thaw medium in a sterile 15-mL conical tub. Centrifuge cells at 900 rpm for 4 minutes and resuspend in thaw medium. Transfer contents to the T75 tissue culture flask containing Thaw Medium and place flask in a humidified 37C/5% CO2 incubator. Switch to growth medium at first passage.Propagation Method: Aspirate medium, rinse once in DPBS, add 0.25% Trypsin/EDTA and swirl to coat the cell evenly. Add an equal volume of Growth Medium to inactivate Trypsin after 2-3 minutes incubation at 37C. Centrifuge cells at 900 rpm for 4 minutes and resuspend in growth medium. Cell should be passage or fed at least twice a week.Assay Protocol: Harvest cells from culture in growth medium and resuspend in assay medium. 2.2 Dispense 4000 cells/5 uL/well into 1536-well black/clear bottom plates using a Multidrop dispenser. After the cells were incubated at 37C for 5 hours, 23 nL of compounds dissolved in DMSO were transferred to the assay plate by a PinTool resulting in a 217-fold dilution. Incubate the plates for 16 hours at 37C, 5% CO2. Add 1 uL of 6X LiveBLAzer FRET B/G (CCF4-AM) Substrate Mixture to each well using a BioRAPTR dispenser and incubate the plates at room temperature for 2 hours. Measure fluorescence intensity at 460 and 530 nm emission and 405 nm excitation by an Envision detector. Data is expressed as the ratio of 460nm/530nm emissions. Add 4 uL of Cell-titer Glo to each well using BioRAPTR and incubate the plates at room temperature for 2 hours. Measure fluorescence intensity by a VewLux plate reader."}
{"smiles": "FC(F)(F)c1ccc(Cl)c(Cl)c1", "outcome": "inactive"}
{"smiles": "CC(O)CNCC(C)O", "note": "(stereo not given)", "outcome": "inactive"}
{"smiles": "NC(=O)c1cnccn1", "outcome": "inactive"}
{"smiles": "CCCCC1CCCCC(=O)O1", "note": "(stereo not given)", "outcome": "inactive"}
{"smiles": "CCCCCCOc1ccc(O)cc1", "AC50": "36.3 µM (active)"}
{"smiles": "CC(=O)c1cccnc1", "outcome": "inactive"}
{"smiles": "CCCc1ccc(N)cc1", "outcome": "inactive"}
{"smiles": "[O-]/[N+](=N\\O)c1ccccc1", "outcome": "inactive"}
{"smiles": "CCCCOCCOCCO", "outcome": "inactive"}
{"smiles": "NC(N)=S", "outcome": "inactive"}
{"smiles": "C=CCOCC(O)CO", "note": "(stereo not given)", "outcome": "inactive"}
{"smiles": "CC(CCO)CC(C)(C)C", "note": "(stereo not given)", "outcome": "inactive"}
{"smiles": "CCCO", "outcome": "inactive"}
{"smiles": "CC(CO)c1ccccc1", "note": "(stereo not given)", "outcome": "inactive"}
{"smiles": "CCOC(=O)C=Cc1ccccc1", "outcome": "inactive"}
{"smiles": "CC(C)(C)c1cccc(O)c1", "outcome": "inactive"}
{"smiles": "CN(C)CCCNCCCN(C)C", "outcome": "inactive"}
{"smiles": "CCC(C)COC(=O)CC(C)C", "note": "(stereo not given)", "outcome": "inactive"}
{"smiles": "Nc1cc([N+](=O)[O-])ccc1C(=O)O", "outcome": "inactive"}
{"smiles": "NC(=O)NC(N)=O", "outcome": "inactive"}
{"smiles": "CCCCCCCCOC(C)=O", "outcome": "inactive"}
{"smiles": "NCCCOCCOCCOCCCN", "outcome": "inactive"}
{"smiles": "CC(=O)CC(=O)N(C)C", "outcome": "inactive"}
{"smiles": "CCCCC/C=C\\C=C\\C(=O)OCC", "outcome": "inactive"}
{"smiles": "CC(=O)c1ccc(O)cc1", "outcome": "inactive"}
{"smiles": "CC(C)C(=O)OCC=Cc1ccccc1", "outcome": "inactive"}
{"smiles": "O=[N+]([O-])c1cc(N(CCO)CCO)ccc1NCCO", "outcome": "inactive"}
{"smiles": "CC(=O)CCC=C(C)CCC=C(C)C", "outcome": "inactive"}
{"smiles": "COc1ccc2[nH]cc(CCNC(C)=O)c2c1", "outcome": "inactive"}
{"smiles": "CCC(=O)OC(C)(C)C1CC=C(C)CC1", "note": "(stereo not given)", "outcome": "inactive"}
{"smiles": "C=CC(=O)OCCCCCC", "outcome": "inactive"}
{"smiles": "CCCCCCCC(=O)N(C)C", "outcome": "inactive"}
{"smiles": "OC[C@@H](O)[C@H](O)[C@@H](O)[C@@H](O)CO", "outcome": "inactive"}
{"smiles": "CC(=O)Nc1cc(S(=O)(=O)O)cc2cc(S(=O)(=O)O)c(N=Nc3ccccc3)c(O)c12", "outcome": "inactive"}
{"smiles": "C=COCC1CCC(COC=C)CC1", "note": "(stereo not given)", "outcome": "inactive"}
{"smiles": "NC(N)=NC(N)=NCCc1ccccc1", "outcome": "inactive", "AC50": "30.6 µM (active)"}
{"smiles": "N=C1N=C(N)c2ccccc21", "AC50": "27.3 µM (active)"}
{"smiles": "CC/C=C\\C#N", "outcome": "inactive"}
{"smiles": "CC(C)=CC(=O)O", "outcome": "inactive"}
